In the library only some 18% were active in any assay of this set; here they are far more common.
HepG2 viability: counter-screen for TGF-b inhibitors: cytotoxicity in HepG2 cells; hit rate 0.76% among 410,000; Potency, µM (doses to about 46.1 µM), for the others: at the highest dose activity change, negative = cytotoxicity, hits mostly cytotoxic; HepG2 CAGA-GFP viability, ATP luminescence, 18 h; further: potency means the concentration at half of the fitted maximal effect
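HepG2 CAGA-GFP cells (1000/well, DMEM with 1% FBS) received compound, then TGF-beta at 500 pg/mL final, and were incubated 18 hours at 37 degrees C. Viability was read by CellTiter-Glo luminescence. Media-only wells were set as complete cell-killing and DMSO as no toxicity.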
IL1B secr inh: inflammasome signaling inhibition, IL-1 beta readout; THP-1 LPS/ATP IL-1B secretion, AlphaLISA, 16 h; active compounds read low; activity change, % at 57.5 µM; hit rate 4.7% among 360,000; AID 743279; in the data active means activity change below about -50%; inconclusive means mostly about -30% to -49%; further: on the % scale 0 is the no-effect control and ±100 the full control effect
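Secreted IL-1B measured by AlphaLISA bead assay after 16 h compound exposure of THP-1 cells; compounds (final up to 57.5 uM) added 1 h before LPS (250 ng/mL) and ATP (1.25 mM) stimulation; lower signal means less secretion.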
TDP1 block: TDP1 (human) enzyme inhibition; hit rate 0.28% among 350,000; recombinant TDP1, AlphaScreen DNA substrate cleavage; Potency, µM (titrated, usually from 130 µM), for the others: at the top dose activity change, negative = inhibition, usual class: inhibitors; further: potency means the concentration at half of the fitted maximal effect; on the % scale 0 is the no-effect control and ±100 the full control effect; nearly all actives have a fitted effect of over 40% in size
Target sequence (Q9NUW8 whole entry, looked up): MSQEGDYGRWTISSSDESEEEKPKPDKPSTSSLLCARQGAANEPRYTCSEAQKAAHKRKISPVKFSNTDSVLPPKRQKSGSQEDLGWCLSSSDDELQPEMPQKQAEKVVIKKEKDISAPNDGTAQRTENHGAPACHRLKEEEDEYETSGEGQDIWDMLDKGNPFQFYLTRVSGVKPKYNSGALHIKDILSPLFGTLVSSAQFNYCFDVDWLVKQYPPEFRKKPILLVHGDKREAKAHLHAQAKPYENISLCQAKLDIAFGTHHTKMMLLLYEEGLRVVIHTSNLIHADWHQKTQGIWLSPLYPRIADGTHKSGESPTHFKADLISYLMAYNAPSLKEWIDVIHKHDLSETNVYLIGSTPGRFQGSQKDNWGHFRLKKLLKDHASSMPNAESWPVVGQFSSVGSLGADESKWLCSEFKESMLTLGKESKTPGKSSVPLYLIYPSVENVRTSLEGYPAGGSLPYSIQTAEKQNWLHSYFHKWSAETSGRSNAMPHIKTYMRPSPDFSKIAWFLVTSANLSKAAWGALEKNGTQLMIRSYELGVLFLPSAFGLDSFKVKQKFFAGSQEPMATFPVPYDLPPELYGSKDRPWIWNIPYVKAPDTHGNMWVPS
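Recombinant E. coli-expressed Tdp1 (1 nM) preincubated with compound 15 min at RT, then 5'-biotin/3'-phosphotyrosine-FITC DNA substrate (15 nM) added for 5 min. AlphaScreen beads (10 ug/ml) added, 10 min RT; tyrosine-FITC cleavage read as signal loss.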
DT40 TDP1 no CPT: qHTS for Inhibitors of human tyrosyl-DNA phosphodiesterase 1 (TDP1): qHTS in cells in absence of CPT; DT40 Tdp1-/- hTDP1 cells, no CPT, ATP luminescence, 48 h; Potency, µM (top dose mostly 46.2 µM), for inactives: top-dose activity change, negative = growth inhibition, hits mostly inhibitors; hit rate 15% among 420,000; further: potency means the concentration at half of the fitted maximal effect; on the % scale 0 is the no-effect control and ±100 the full control effect; nearly all actives have a fitted effect of over 55% in size
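Growth kinetics read by CellTiter-Glo luminescence after ≥48 hr at 37 °C. Cells: DT40 Tdp1-/- stably carrying human TDP1, 400 per well, compound exposure in the absence of CPT (DMSO vehicle).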
TDP1 cell CPT: growth inhibition of DT40 Tdp1-/-;hTDP1 cells with camptothecin (screen for TDP1 inhibitors). chicken DT40 Tdp1-/-;hTDP1 cells + 20 nM CPT, ATP luminescence, 48 h. Potency, µM (doses to about 46.2 µM), without a hit: at the top dose activity change, negative = growth inhibition, usual class: inhibitors. hit rate 12% among 420,000. AID 686979; further: potency means the concentration at half of the fitted maximal effect; on the % scale 0 is the no-effect control and ±100 the full control effect; nearly all actives have a fitted effect of over 55% in size
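Chicken DT40 Tdp1-/- cells stably complemented with human TDP1 were seeded at 400 cells/well in medium containing 20 nM camptothecin, exposed to pin-transferred compounds, and grown at 37 °C for at least 48 hr. Viability was read as ATP luminescence.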
TGFb inhibitor: TGF-b pathway inhibition; hit rate 1.2% among 410,000; AID 588855; HepG2 CAGA-GFP TGF-b/SMAD3 reporter, GFP fluorescence, 18 h; TGF-beta stimulated, 500 pg/mL final; Potency, µM (top dose mostly 46.1 µM), inactives show at the highest dose activity, negative = inhibition, most hits filed as inhibitors; further: potency means the concentration at half of the fitted maximal effect; on the % scale 0 is the no-effect control and ±100 the full control effect; nearly all actives have a fitted effect of over 65% in size
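HEPG2 CAGA-GFP cells (1000/well, DMEM with 1% FBS) were pre-incubated 2 h at 37 degrees C, given compound by pin tool, then stimulated with TGF-beta at 500 pg/mL final for 18 h before per-cell GFP fluorescence imaging.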
An asterisk follows results filed as active; i = inactive; ? = inconclusive; . = not tested or not shown; [ ] = another dose, or the depositor's remark. Unless noted, the call rests on the fitted dose curve; in most records, active means well fitted curve in the direction sought with a large enough effect; inconclusive means small, poorly fitted or top-dose-only effect, or another doubt; inactive means no such curve, though single readings can be large; an effect the other way counts as inactive or inconclusive.

SMILES	HepG2 viability	IL1B secr inh	TDP1 block	DT40 TDP1 no CPT	TDP1 cell CPT	TGFb inhibitor
O=C(C[n+]1ccc(Cc2ccccc2)cc1)Nc1ccc([N+](=O)[O-])cc1Cl	-56%	?	4%	15µM*	?	-2%
O=C(CSc1nnc(COc2cccc3cccnc23)o1)c1ccc(F)cc1	-19%	-3	0%	4.1µM*	4.1µM*	?
O=C(C[C@@H]1C/C=C\C[C@H](NC(=O)OCC2c3ccccc3-c3ccccc32)C(=O)OC[C@@H]2CCCN2C1=O)NCCO	-2%	18	?	10µM*	4.6µM*	-2%
CC1CCC(NS(=O)(=O)c2ccc(Cl)nc2)CC1 (stereo not drawn)	-11%	5	-3%	-23%	-5%	1%
c1ccc(Nc2ncncc2-c2ccoc2)cc1	.	.	.	-27%	?	.
S=C(NCc1ccccc1)NCc1ccccc1Cl	-43%	-26	0%	6%	-2%	?
Cc1c(Cl)cccc1NC(=O)Cn1nnc2sc3c(c2c1=O)CCCC3	-11%	.	-4%	3%	-9%	2%
O=C(Nc1ccccc1)c1cccc2c(Br)cccc12	-28%	23	0%	-27%	-2%	-5%
COc1ccc(OC)c(NC(=O)c2c(NC(=O)CNCc3ccco3)sc3c2CCC3)c1	11%	-10	8%	3.7µM*	-113%	11%
Cc1ccc(NS(=O)(=O)c2cc3[nH]c(=O)c(=O)[nH]c3cc2C)cc1Cl	-14%	.	-2%	-22%	1%	0%
O=C(C[C@@H]1C/C=C\C[C@H](NC(=O)OCC2c3ccccc3-c3ccccc32)C(=O)OC[C@@H]2CCCN2C1=O)N[C@H](CO)Cc1ccccc1	5%	28	-11%	10µM*	7.3µM*	-11%
COc1cccc(CNc2ccc3[nH]c(=O)[nH]c3c2)c1OCc1ccccc1F	-7%	-23	13%	-27%	?	-17%
Cc1cccc(-n2c(N)c(C(=O)NCCN3CCOCC3)c3nc4ccccc4nc32)c1	-29%	-64*	0%	18µM*	?	?
C=C1CC/C=C(\C)CC[C@@H]2[C@@H]1CC2(C)C	.	.	-6%[56.1 µM]	-6%	-8%	.
Cc1cccc(NC(=O)CSc2nc(C)nc3c2c(=O)n(C)c(=O)n3C)c1	-35%	-16	5%	-22%	?	-22%
C[C@@H]1CC=C[C@H]2[C@H]1C(=O)N(Cc1ccccc1)[C@H]2c1ccc(C(F)(F)F)cc1	-22%	14	0%	21µM*	?	22µM*
Cc1ccnc(Nc2cccnc2)n1	3%	20	.	21%	11%	-17%
CCNNC(=O)C(O)(c1cccc(C)c1)c1cccc(C)c1	-44%	-3	0%	-23%	-19%	-14%
COC(=O)c1c(-c2ccc(OC)cc2)sc2cc(OC)c(OC)cc12	-18%	12	-14%	?	?	?
COc1ccc(Oc2nc3c(c(=O)n(C)c(=O)n3C)n2Cc2ccccc2Cl)cc1	4%	.	-2%	13µM*	?	0%
CC(C)C(=O)N1CCN(c2nc(-c3ccc(Cl)cc3)cs2)CC1	-20%	-24	0%	13µM*	23µM*	?
CN(CC(=O)Nc1ccc(N2CCOCC2)cc1)Cc1cc(=O)n2ccsc2n1	4%	45	2%	?	18µM*	-16%
Cc1ccc(Cn2c(-c3nonc3N)nc3ccccc32)cc1	3%	12	5%	-23%	-10%	8%
O=C(Nc1ccc2nc(SCc3ccccc3)sc2c1)c1ccccc1F	-13%	.	-9%	13µM*	16µM*	-5%
Cc1ccc(C)c(N2CCN(CCCNC(=O)c3cnn(-c4ccccc4Cl)c3C3CCN(C(=O)OC(C)(C)C)CC3)CC2)c1	-112%	.	7%	4.6µM*	4.6µM*	?
SMILES	HepG2 viability	IL1B secr inh	TDP1 block	DT40 TDP1 no CPT	TDP1 cell CPT	TGFb inhibitor
CCC(C(=O)NC(C)(C)C)n1c(-c2ccc(C)cc2)nc2ccccc21 (stereo not drawn)	.	1	.	-26%	-29%	.
CN1C(=O)/C(=C/c2ccccc2F)Sc2ccc(C(=O)N3CCCC3)cc21	-30%	-75*	4%	?	?	-26%
COc1ccc(C(=O)NCCNc2nc3cc(C)c(C)cc3cc2C)cc1	-5%	0	.	?	1%	7%
CC1(C)CC(=O)/C(=C\c2cccc([N+](=O)[O-])c2)C(C)(C)N1	-30%	-82*	-3%	16µM*	?	?
Cc1cc(C)nc(Sc2nc(Cl)nc(N(c3ccccc3)c3ccccc3)n2)n1	-32%	-97*	1%	?	?	?
COc1ccc(NC(=O)COc2cccc(-n3cnnn3)c2)cc1	-9%	8	.	-3%	-3%	0%
COC(=O)C1CCCCN1Cc1ccc2c(c1)CN(C1CCSCC1)CCO2 (stereo not drawn)	.	.	.	-26%	-4%[9.04 µM]	.
CCc1cccc(NC(=O)c2oc3ccc4c(c3c2C)C(=O)CC(C)(C)O4)c1	-17%	.	-3%	21µM*	?	4%
Cn1c(N)c(C(=O)Nc2ccc(-c3ccccc3)cc2)sc1=S	-12%	-1	1%	21µM*	23µM*	?
COc1cc(OC)cc(C(=O)NCC(=O)NCCN2C(=O)S/C(=C\c3ccccc3Cl)C2=O)c1	-26%	-10	4%	?	?	-20%
Cc1noc(C)c1S(=O)(=O)N(C)C[C@H]1OCc2cnnn2CCCC(=O)N([C@H](C)CO)C[C@H]1C	-3%	20	.	1%	9%	12%
Cc1ccc(-c2[nH]nc(N)c2N=Nc2ccccc2C)cc1	-105%	?	10%	?	?	?
CNCc1cc2ccc(C)cc2[nH]c1=O	5%	21	3%	?	16µM*	10%
CCOc1ccc(-n2cc(C(=O)N3CCC(C)CC3)c3cc(OC)c(OC)cc3c2=O)cc1	-36%	-17	2%	15µM*	16µM*	13µM*
CN(C)c1ccc(/C=c2\[nH]c(=O)/c(=C\c3ccc(N(C)C)cc3)[nH]c2=O)cc1	-8%	.	.	?	?	3%
COc1ccccc1CCNC(=O)C(=O)NCC(c1ccco1)S(=O)(=O)c1cccs1 (stereo not drawn)	-20%	.	3%	?	21µM*	-1%
CCc1nc2ccc(C(=O)Nc3cccc(OCC(=O)N(C)C)c3)cn2c1N(C)Cc1ccc(OC)cc1	-25%	-12	.	18µM*	23µM*	3%
CCCN1C(=O)C2(c3ccccc31)c1c(oc3ccc(F)cc3c1=O)C(=O)N2CCCOC(C)C (stereo not drawn)	1%	.	7%	?	21µM*	-9%
O=C(Cn1c2ccccc2c(=O)c2ccccc21)Nc1ccccc1F	28%	-7	?	?	13µM*	-2%

Screening results (PubChem BioAssay)
